Source: PubChem
TDP1 cell CPT – qHTS for Inhibitors of human tyrosyl-DNA phosphodiesterase 1 (TDP1): qHTS in cells in presence of CPT | Potency, µM (series often up to 46.2 µM), inactives show top-dose activity change, negative = growth inhibition, usual class: inhibitors | chicken DT40 Tdp1-/-;hTDP1 cells + 20 nM CPT, ATP luminescence, 48 h | AID 686979, 2013 | 12% of 420,000 active; also: potency is read from the fitted curve at half-maximal effect; nearly all actives have a fitted effect of over 55% in size
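Cell growth measured by CellTiter-Glo luminescence after a minimum 48 h, 37 C compound exposure with 20 nM CPT in Tdp1-knockout DT40 cells stably expressing hTDP1, seeded 400/well; qHTS titration format.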
VP16 counter – VP16 counterscreen qHTS for inhibitors of ROR gamma transcriptional activity; Drosophila S2 Gal4-VP16 UAS-luciferase, luminescence, 20 h; Potency, µM (series often up to 53.6 µM), for inactives: at the highest dose activity, negative = inhibition, usual class: inhibitors; 3.5% of 310,000 active; AID 2546, 2010;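 also: Gal4-VP16 expression switched on by copper sulfate through the metallothionein promoter; potency is read from the fitted curve at half-maximal effect; nearly all actives have a fitted effect of over 50% in size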
RORgamma inh – qHTS for inhibitors of ROR gamma transcriptional activity; Nuclear receptor ROR-gamma (Mus musculus), P51450; Drosophila S2 Gal4-RORgamma UAS-luciferase reporter, 20 h; 5.4% of 310,000 active; Potency, µM (doses to about 53.6 µM), for the others: at the highest dose activity change, negative = inhibition, hits mostly inhibitors; also: potency is read from the fitted curve at half-maximal effect; nearly all actives have a fitted effect of over 60% in size
Target sequence (P51450 whole entry, looked up, the tested form may be a part): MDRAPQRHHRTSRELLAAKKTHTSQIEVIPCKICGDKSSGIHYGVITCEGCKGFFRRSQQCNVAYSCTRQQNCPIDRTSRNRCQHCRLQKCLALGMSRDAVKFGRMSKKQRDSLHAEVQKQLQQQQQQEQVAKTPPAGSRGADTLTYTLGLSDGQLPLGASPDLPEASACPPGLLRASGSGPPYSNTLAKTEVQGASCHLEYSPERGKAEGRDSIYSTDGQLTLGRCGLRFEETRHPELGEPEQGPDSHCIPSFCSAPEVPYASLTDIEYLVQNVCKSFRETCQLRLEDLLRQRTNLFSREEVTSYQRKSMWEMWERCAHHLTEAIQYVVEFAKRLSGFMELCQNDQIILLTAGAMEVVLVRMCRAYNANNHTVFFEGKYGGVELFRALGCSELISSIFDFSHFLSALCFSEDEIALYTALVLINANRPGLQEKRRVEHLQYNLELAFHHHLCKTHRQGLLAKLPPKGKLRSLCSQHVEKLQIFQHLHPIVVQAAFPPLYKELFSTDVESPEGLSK
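Luciferase reporter read in Schneider cells carrying Gal4-RORγ (mouse) and UAS-Photinus luciferase; cells given compound 1 h before 700 uM copper sulfate induction, then incubated 20 h at ambient temperature.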
IL1B secr inh – qHTS for Inhibitors of Inflammasome Signaling: IL-1-beta AlphaLISA Primary Screen; THP-1 LPS/ATP IL-1B secretion, AlphaLISA, 16 h; stronger effect = lower value; activity change, % at 57.5 µM; 4.7% of 360,000 active; AID 743279, 2014; in the data active = activity change below about -50%; inconclusive = mostly about -30% to -49%
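Secreted IL-1B measured by AlphaLISA bead assay after 16 h compound exposure of THP-1 cells; compounds (final up to 57.5 uM) added 1 h before LPS (250 ng/mL) and ATP (1.25 mM) stimulation; lower signal means less secretion.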
TDP1 cell noCPT – qHTS for Inhibitors of human tyrosyl-DNA phosphodiesterase 1 (TDP1): qHTS in cells in absence of CPT; DT40 Tdp1-/- hTDP1 cells, no CPT, ATP luminescence, 48 h; Potency, µM (titrated, usually from 46.2 µM), inactives show top-dose activity change, negative = growth inhibition, actives largely listed as inhibitors; 15% of 420,000 active; AID 686978, 2013; also: potency is read from the fitted curve at half-maximal effect; nearly all actives have a fitted effect of over 55% in size
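Chicken DT40 Tdp1-/- cells complemented with human TDP1, screened without camptothecin (DMSO vehicle only), 400 cells/well. Compounds pin-transferred, cells incubated at 37 °C for at least 48 hr. Growth read as ATP-dependent luminescence (CellTiter-Glo, 30 min at RT).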
ELG1 DNA repair – qHTS screen for small molecules that inhibit ELG1-dependent DNA repair in human embryonic kidney (HEK293T) cells expressing luciferase-tagged ELG1 | HEK293T ELG1-luciferase reporter, luminescence, 16 h; DNA damage induced by 5-fluorouridine | Potency, µM (doses to about 46.1 µM), for inactives: at the highest dose activity change, negative = inhibition, actives largely listed as inhibitors | 2.3% of 330,000 active | AID 504467, 2011; also: potency is read from the fitted curve at half-maximal effect; nearly all actives have a fitted effect of over 55% in size
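DMSO vehicle served as the neutral condition. Each well held 2,000 cells given 5-fluorouridine plus compound; after 16 hr at 37 °C/5% CO2, ONE-Glo was added and luciferase measured 30 min later.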
* = called active by the depositor; ? = inconclusive; / = no result shown; [ ] = dose if it differs, or a comment. Compounds with a hit are over-represented: about 21% of the library has one in this group of screens. Unless noted, calls follow the shape of the dose curve; as a rule, active = well fitted curve in the direction sought with a large enough effect; inconclusive = small, poorly fitted or top-dose-only effect, or another doubt; inactive = no such curve, though single readings can be large; an effect the other way counts as inactive or inconclusive. % is scaled to controls: 0 for no effect and ±100 for the full control effect.

SMILES	TDP1 cell CPT	VP16 counter	RORgamma inh	IL1B secr inh	TDP1 cell noCPT	ELG1 DNA repair
CCCNc1nc(Nc2ccc([N+](=O)[O-])cc2)nc(N2CCOCC2)n1	12.6µM*	/	/	/	14.1µM*	/
Cc1cc2oc(=O)cc(CN3CCN(Cc4ccccc4)CC3)c2cc1O	8.2µM*	-9.5%	23.7%	6.3	7.31µM*	0.0%
CCOc1ccc(-c2cc3nc(C4CCN(C(=O)OC(C)(C)C)CC4)c(C(=O)Nc4ccc(C)cc4C)cn3n2)cc1	18.4µM*	/	/	/	20.6µM*	/
COc1ccccc1Cc1c(-c2ccc(Cl)cc2)nc2c(C)cc(Br)cn12	6.51µM*	/	/	0.0	7.31µM*	/
Cn1nc(C(C)(C)C)cc1C(=O)N1CCCCC1c1cc(C(=O)Nc2cccc3c2CCCC3)no1 (stereo unspecified)	?	/	/	0.0	?	/
COc1cccc(-c2nc3c(c(SCC(=O)Nc4cc(C)ccc4C)n2)Cc2c(CO)cnc(C)c2O3)c1	-22.3%	/	/	/	-4.2%	/
CC(=O)N1CCOc2cc(S(=O)(=O)NCc3ccccc3Cl)c(Cl)cc21	?	/	/	/	-25.5%	/
Oc1c(Cl)cc(Cl)cc1/C=N/c1nccs1	25.9µM*	?	12.6µM*	-13.0	?	-21.1%
O=C(Nc1ccccc1)Nc1cccn(Cc2c(F)cccc2Cl)c1=O	-25.1%	4.0%	?	-61.0*	?	-9.2%
CC(C)[C@@H]1CC[C@@H](C)c2c(-c3ccccc3)n[nH]c21	?	?	15.8µM*	35.4	?	9.0%
O=C(Nc1ccccc1)Nc1ncc(C(F)(F)F)cc1Cl	-10.2%	/	/	?	?	/
CC(=O)c1c(C)[nH]c(C(=O)CSc2ncnc3sc(-c4ccccc4)cc23)c1C	9.2µM*	?	-24.4%	50.2	?	?
CCOc1ccc(-c2nnc(SCC(=O)Oc3ccccc3)o2)cc1	?	/	/	/	-4.7%	/
CC1=C(C(=O)Nc2ccc(C)cc2Cl)C2(CCCCC2)OC1=O	?	/	/	/	16.4µM*	/
O=c1cc(-c2ccc(O)c(O)c2)oc2ccc3ccccc3c12	?	/	/	6.6	14.6µM*	?
O=C(CSc1ccc(-c2cccs2)nn1)N1CCCCC1	-12.0%	28.1%	-7.3%	0.0	-6.6%	?
COc1ccc(-c2c(O)c3cc(O)cc(O)c3oc2=O)cc1	/	?	5.0%	/	/	/
CCN1C(=O)[C@H]2[C@H]3[C@H](O)[C@H](O)C/C(=N/NC(=O)OCc4ccccc4)[C@@H]3CC[C@@H]2C1=O	/	-4.4%[10 µM]	-14.3%[10 µM]	/	/	/
CCOC(=O)c1c(C)[nH]c(CCC(=O)NCc2cccc(C)c2)c1C	?	/	/	/	16.4µM*	/
CCOC(=O)c1ccc(NC(=O)CN2C(=O)c3cccnc3Oc3ccc(Cl)cc32)cc1	?	/	/	/	20.6µM*	/
C=CCN(C(=O)c1csnn1)C(C(=O)NC1CCCC1)c1ccc(OC)cc1 (stereo unspecified)	0.9%	-9.7%	1.7%	-8.7	-23.2%	7.9%
O=C(NCc1cccs1)c1nn(-c2ccccc2)nc1CO	-25.8%	/	/	/	?	/
Cc1ccc(OCC(=O)Oc2cccc(C)c2C)cc1	-0.2%	-8.2%	1.5%	0.1	1.9%	26.3%
COc1ccc2[nH]cc(CCNc3cc(-c4cccnc4)ncn3)c2c1	?	-7.4%	0.5%	/	-24.9%	/
Cc1ccc(S(=O)(=O)NCc2ccccc2)cc1C(=O)N1CCN(c2ccccc2)CC1	?	/	/	28.0	?	?
SMILES	TDP1 cell CPT	VP16 counter	RORgamma inh	IL1B secr inh	TDP1 cell noCPT	ELG1 DNA repair
CNC(=O)c1cccc(NC(=O)c2cc(-c3ccccc3)nc3c2cnn3C(C)C)c1	?	/	/	?	?	7.94µM*
CCOC(=O)C(=CNc1ccc2c(c1)CCN2C(C)=O)C(=O)OCC	20.6µM*	7.3%	-3.9%	-8.7	7.31µM*	0.0%
Cc1ccc(OCC(=O)NCCNC(=O)c2cnccn2)cc1	-3.6%	-2.8%	8.5%	19.2	-28.5%	10.3%
Cc1cccc(NC(=O)CN2C(=O)c3cccnc3Oc3ccc(Cl)cc32)c1C	-98.3%	/	/	/	20.6µM*	/
O=C(NCc1ccccc1)c1cccc2c1C(=O)c1ccc(/C=C/c3ccccc3)cc1S2(=O)=O	?	/	/	13.4	?	-15.9%
CCOC(=O)[C@]12CCC=C1N(Cc1ccc(Cl)cc1Cl)C(=O)[C@H](CC(=O)NCC13CC4CC(CC(C4)C1)C3)C2	?	/	/	-10.2	20.6µM*	/
CC12CCC(=O)C=C1CCC1C2CCC2(C)C1CC1C3C(=O)N(Cc4ccccc4)C(=O)C3CC(=O)C12 (stereo unspecified)	23.1µM*	/	/	-12.5	25.9µM*	/
Cc1ccc(-n2nc3c(c2NC(=O)c2c(-c4ccccc4Cl)noc2C)CSC3)cc1	25.9µM*	-4.9%	12.7%	19.8	?	-13.4%
Cn1c(=O)n(Cc2ccccc2)c(=O)c2c1nc1n2CCCN1C1CCCCC1	-11.8%	/	/	25.0	-17.5%	/
Cc1cnc(CNc2nc3cc(-c4ccccc4C)sc3c(=O)n2C)cn1	?	/	/	8.2	?	/
Cc1ccc(Cl)cc1N1CCN(C(=O)Cn2cnc3onc(-c4ccc(F)cc4)c3c2=O)CC1	18.4µM*	/	/	/	18.4µM*	/
CCOC(=O)c1cc(-c2ccc(F)cc2)n(CCC(=O)Nc2nc3ccc(OC)cc3s2)c1C	18.4µM*	/	/	/	16.4µM*	/
O=C(/C=C/c1cccs1)N1CCN(c2ccc(F)cc2)CC1	-13.8%	2.5%	8.6%	-16.9	?	0.0%
COc1cc(OC)c(NC(=S)Nc2cccc(C(C)=O)c2)cc1Cl	-9.7%	-0.1%	?	-7.0	?	-0.5%
Cc1ccccc1NC(=O)c1cccc2nc3ccccc3nc12	?	-5.1%	0.9%	-17.9	23.1µM*	?
COc1ccccc1CN1CC2(CCN(C(=O)c3cc(C(F)(F)F)cc(C(F)(F)F)c3)CC2)C1	3.4%	6.1%	-36.6%	/	?	/
O=c1c2sc(-c3ccccc3)cc2nc2n1CCC2	-37.6%	?	2.51µM*	?	-22.9%	?
C=CCN1CCN(c2nc3ccccc3nc2C#N)CC1	-6.3%	1.4%	-2.4%	/	?	/
CCN(C(=S)Nc1cc(S(=O)(=O)N2CCOCC2)ccc1Cl)c1cccc2ccccc12	18.4µM*	22.4µM*	?	9.1	?	2.5%
